HCMV antiviral – human cytomegalovirus inhibition; AID 1259415; activity change, negative = inhibition, % at 57.5 µM; 410,000 tested, 4.5% active; HFF cells, HCMV-luciferase reporter, 72 h; stronger effect = lower value; in the data active = activity change below about -60%; inconclusive = no clear call, values can overlap the other calls; inactive = above about -39%
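Steps: HFFs plated, 16 h 37C; compounds added; HCMV-luciferase added to MOI 1 PFU/cell; 72 h 37C; OneGlo reagent, 5 min room temperature; luminescence read, normalized to controls.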
Pf growth 96h – P. falciparum growth inhibition at 96 hour, primary screen for plastid delayed-death inhibitors; P. falciparum luciferase reporter growth, 96 h; Potency, µM (titrated, usually from 28.7 µM), hits mostly inhibitors; 320,000 tested, 6.9% active
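Two-generation exposure (96 h) targets delayed-death phenotype. Reporter parasites carrying integrated firefly luciferase, in red cells at 2% hematocrit and 0.05% parasitemia final, kept at 37 C, 5% CO2; luminescence loss indicates inhibition.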
Shiga toxin inh – blocks Shiga toxin action in Vero cells; Vero cells, Shiga toxin protein synthesis inhibition reporter; inhibition, % at 38.7 µM; 290,000 tested, 9.2% active; in the data active = inhibition mostly above about 28%, no sharp cut-off; inactive = mostly below about 43%
Pf growth 48h – P. falciparum growth inhibition at 48 hours (one generation) | P. falciparum luciferase growth in erythrocytes, 48 h | Potency, µM (top dose mostly 28.7 µM), actives largely listed as inhibitors | 310,000 tested, 5.9% active | AID 504832
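In quantitative HTS format, infected erythrocytes bearing luciferase-reporter parasites were treated for a single generation at 37 C. Luminescence after adding detection reagent served as the growth measure.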
Cycloheximide cs – counter-screen for Shiga toxin inhibitors: cycloheximide protein synthesis inhibition | cell reporter, cycloheximide protein synthesis inhibition counterscreen | max response, % | 300,000 tested, 12% active | AID 2314; in the data active = max response mostly above about 13%, no sharp cut-off; inactive = mostly below about 14%; note: read at 38.3 µM for the half of the compounds with a filed dose
HCV inhibitor – blocks hepatitis C virus | Potency, µM (doses to about 41.8 µM), usual class: inhibitors | Huh7.5.1 HCVcc-Cre infection, luciferase reporter, 44 h | 340,000 tested, 3.4% active
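Infectious HCV cell culture screen: compound-treated cells (1,000/well, pre-plated 4 h) are infected with HCVcc-Cre at roughly 0.5 moi and grown 44 h. Infection is quantified by luciferase signal after 15 min substrate incubation at room temperature.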
A number is an active result; i = inactive; ? = inconclusive; nt = no result shown. Compounds with a hit are over-represented: about 21% of the library has one in this group of screens. Unless noted, calls come from the whole dose curve; as a rule, active = well fitted inhibition curve with a large enough effect; inconclusive = small, poorly fitted or top-dose-only effect, or another doubt; inactive = no such curve, though single readings can be large or run the other way.

SMILES | HCMV antiviral | Pf growth 96h | Shiga toxin inh | Pf growth 48h | Cycloheximide cs | HCV inhibitor
O=C(CN1CCN(C(=O)c2ccco2)CC1)Nc1cccc([N+](=O)[O-])c1 | i | i | i | i | i | i
O=C1C=C(NCc2ccc(Cl)cc2)CCC1 | i | i | i | i | i | i
CCOc1ccc(C(C)=O)cc1CN1C(=O)c2ccccc2S1(=O)=O | i | i | i | i | i | i
O=C(c1ccc(F)cc1)C1CCN(C(=O)c2ccccc2)CC1 | i | ? | i | i | i | i
Cc1c2cnn(CC(=O)N3CCN(c4ccc(F)cc4)CC3)c(=O)c2c(C)n1Cc1ccc(F)cc1 | i | nt | nt | nt | nt | nt
COc1ccc(Nc2nc(N)nc(CN3CCC(C)CC3)n2)cc1 | -91.1 | i | i | i | i | i
Cc1cc2cc(C)c3nnc(SCc4ccccn4)n3c2cc1C | -65 | ? | i | i | i | ?
COc1cc(OC)cc(C(=O)Nc2cccc3cccnc23)c1 | i | i | i | i | i | i
CCn1c(-c2ccc(S(=O)(=O)N3CCOCC3)cc2)csc1=Nc1ccc(C)c(Cl)c1 | i | i | nt | i | nt | nt
CCOc1ccc(NC2=C(Cl)C(=O)N(Cc3ccccc3)C2=O)cc1 | i | ? | i | ? | i | ?
CC1CN(C(=O)Nc2ccc(C(=O)NCCc3ccccc3)cc2)c2ccccc2S1 (stereo not given) | i | nt | nt | nt | nt | nt
OCCC1CN(Cc2ccc(-n3cccn3)cc2)CCN1Cc1ccccc1 (stereo not given) | i | 8.3µM | i | i | i | i
COc1ccccc1NC(=S)N1CCC(c2nc3cc(C)c(C)cc3[nH]2)CC1 | i | 12µM | i | ? | i | i
CCOC(=O)c1nc(-c2ccccc2)sc1C(C)=O | i | i | i | i | 20.3 | i
Cc1ccc(NC(=O)C(OC(=O)c2cc(C)oc2C)c2ccccc2)cc1 (stereo not given) | -61 | ? | i | i | i | i
CCN(C(=O)c1cnc(N2CCOCC2)c2ccccc12)c1cc(C)ccc1C | i | nt | nt | nt | nt | nt
COCCSc1nnc(NC(=O)C(C)(C)C)s1 | i | i | 111 | i | 59 | i
N#CC(=C1CCCC1)c1nc(-c2ccccc2)cs1 | i | nt | 103 | i | 54 | ?
O=C(Cn1c(-c2cccs2)cc2cc(Cl)ccc21)N1CCN(c2ccccc2)CC1 | i | nt | nt | nt | nt | nt
CCCC1=[N+](CC(=O)c2ccc(Br)cc2)CCn2cccc21 | i | ? | i | 11.7µM | i | i
Nc1nc(NS(=O)(=O)c2ccc(Cl)cc2)nn1-c1ccccc1 | i | i | i | i | i | i
CCN(Cc1ccccc1)C(=O)Cn1c(=O)n(-c2ccc(C)c(C)c2)c(=O)c2c(C)c(C)sc21 | i | nt | nt | nt | nt | nt
O=C(Nc1ccc(Br)cc1)C1CCN(S(=O)(=O)c2cccc3nsnc23)CC1 | i | nt | nt | nt | nt | nt
NC(=O)C1=C[C@H](C2CCCCC2)C[C@H](OCc2ccc(CO)cc2)O1 | i | i | 63.2 | i | 49.9 | i
CNc1ccccc1C(C)(C)c1cc(-c2ccco2)n[nH]1 | i | i | i | ? | i | i
SMILES | HCMV antiviral | Pf growth 96h | Shiga toxin inh | Pf growth 48h | Cycloheximide cs | HCV inhibitor
CC(C)c1ccc(/C=C/C(=O)O)cc1 | i | i | i | i | i | i
O=C(Nc1ccc(NC(=O)C2CC2)nc1)c1ccco1 | i | nt | 59.7 | i | 24.0 | i
O=C(Nc1cn(-c2ccccc2)nc1-c1ccc(Cl)cc1)c1ccccc1 | i | ? | i | i | i | ?
CC(C)(C)c1ccccc1NC(=S)NCc1ccccc1 | -71.7 | 13.1µM | i | ? | i | i
Cc1ccc2c(=O)cc(C(=O)Nc3sc4c(c3C(=O)NCc3ccccc3)CCCC4)oc2c1C | i | nt | nt | nt | nt | nt
Cc1ccc(NC(=O)CCN2C(=O)C3C4CCC(C4)C3C2=O)cc1Cl (stereo not given) | i | i | i | i | 25 | i
O=C(Nc1ccncc1)c1sc2ccccc2c1Cl | i | ? | 72 | i | 26 | ?
COc1ccc(CNC(=O)C2(CC3CC(c4ccccc4)=NO3)CCN(C(=O)CCCCCBr)CC2)cc1 (stereo not given) | i | nt | nt | nt | nt | i
